Eight molecules from PubChem BioAssay (NCI) can be followed below.

This is part of a sample that, as a whole, favours compounds with a hit. Of some 83,000 tested, about 20% had one in any assay.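 Single-concentration screen, 48 h exposure, 96-well plates. Endpoint: percent growth. Below 10 = active.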 Values without a mark were called inactive. The source made the active and inactive calls.

Assay in all cases: NCI-60 one-dose screen, 48 h (100 = growth as untreated, 0 = no growth, -100 = all killed)
One experiment has as its system DU-145 prostate. To be noted: 10 µM unless noted.
The subject of the next experiment is K-562 leukemia. To be noted: 10 µM unless noted.
The subject of the next experiment is MALME-3M melanoma. To be noted: 10 µM unless noted.
In another experiment the test system is RXF 393 renal. To be noted: 10 µM unless noted.
The test system of another experiment is SF-268 CNS. To be noted: 10 µM unless noted.
The test system of another experiment is SF-295 CNS. The following applies: 10 µM unless noted.
The test system of another experiment is SF-539 CNS. To be noted: 10 µM unless noted.
The next experiment has as its system UACC-257 melanoma. To be noted: 10 µM unless noted.
The subject of a further experiment is M14 melanoma. The following applies: 10 µM unless noted.
The next experiment concerns HCT-15 colon. The following applies: 10 µM unless noted.
A further experiment has as its system HT29 colon. The following applies: 10 µM unless noted.
Another experiment has as its system SNB-75 CNS. To be noted: 10 µM unless noted.
Another experiment relates to SNB-19 CNS. The following applies: 10 µM unless noted.
The next experiment has as its system U251 CNS. The following applies: 10 µM unless noted.
The test system of another experiment is PC-3 prostate. The following applies: 10 µM unless noted.
For the next experiment, the system named is SK-MEL-5 melanoma. The following applies: 10 µM unless noted.
In another experiment the test system is UACC-62 melanoma. To be noted: 10 µM unless noted.
A further experiment relates to SK-MEL-28 melanoma. To be noted: 10 µM unless noted.
In the next experiment the test system is MDA-MB-231 breast. The following applies: 10 µM unless noted.
In a further experiment the test system is LOX IMVI melanoma. The following applies: 10 µM.

As for `O=c1[nH]n(C(=S)N/N=C/c2ccccc2Cl)c(=O)c2ccccc12`, the growth with DU-145 prostate was 15.1%; in the experiment with K-562 leukemia it was 4.54% (active); with MALME-3M melanoma, 28.3%; with RXF 393 renal, -57.7% (active); in the experiment with SF-268 CNS, 28.5%; in the experiment with SF-295 CNS, 15.9%. Also, the growth in the experiment with SF-539 CNS is -20.2% (active); in the experiment with UACC-257 melanoma it was 37.2%; in the experiment on M14 melanoma it was -41.9% (active); in the experiment on HCT-15 colon, -41.3% (active); with HT29 colon, 0.552% (active); in the experiment with SNB-75 CNS it was 52.1%. Besides, the growth is 8.55% (active) in the experiment on SNB-19 CNS; -46.5% (active) in the experiment on U251 CNS; 22.6% in the experiment with PC-3 prostate; 5.82% (active) in the experiment with SK-MEL-5 melanoma; -65.4% (active) with UACC-62 melanoma; -26.3% (active) in the experiment on SK-MEL-28 melanoma.
As to `C[C@H](Nc1nc(NCCc2ccccc2)nc2ccccc12)c1ccccc1`, the growth was -85.6% (active) in the experiment with DU-145 prostate; -43.9% (active) in the experiment with K-562 leukemia; -91.7% (active) in the experiment on MALME-3M melanoma; -90.5% (active) in the experiment with RXF 393 renal; -70.4% (active) in the experiment with SF-268 CNS; -95.8% (active) in the experiment on SF-295 CNS. Moreover, the growth is -96.2% (active) in the experiment on SF-539 CNS; -76% (active) in the experiment on UACC-257 melanoma; -84.5% (active) in the experiment with M14 melanoma; -91.2% (active) in the experiment with HCT-15 colon; -90.6% (active) in the experiment with HT29 colon; -44.6% (active) with SNB-75 CNS. Also, the growth with SNB-19 CNS was -75% (active); with U251 CNS, -77.7% (active); in the experiment with PC-3 prostate, -54.5% (active); with SK-MEL-5 melanoma it was -100% (active); in the experiment with UACC-62 melanoma, -95% (active); with SK-MEL-28 melanoma, -98.5% (active).
With `COc1ccc(CCC2c3c(cc4c(c3OC)OCO4)CCN2C)cc1` (stereo not drawn), the growth in the experiment on DU-145 prostate was 5.2% (active); with K-562 leukemia, 3.01% (active); in the experiment with MALME-3M melanoma, -98.4% (active); in the experiment on MDA-MB-231 breast, -80.8% (active); in the experiment with RXF 393 renal it was -35% (active); with SF-268 CNS, 10.2%. For the same molecule, the growth with SF-295 CNS was -65.2% (active); in the experiment on SF-539 CNS, -99.9% (active); with UACC-257 melanoma it was -65.7% (active); in the experiment with HCT-15 colon, -16.4% (active); in the experiment on HT29 colon it was -45.6% (active); in the experiment with SNB-75 CNS, 2.42% (active). The growth in the experiment with SNB-19 CNS was -2.75% (active); in the experiment on U251 CNS it was -90.4% (active); in the experiment with PC-3 prostate, 3.75% (active); with SK-MEL-5 melanoma, -98.9% (active); in the experiment with UACC-62 melanoma it was -95.7% (active); with LOX IMVI melanoma, -100% (active). The growth with SK-MEL-28 melanoma is -98.3% (active).
For `Cc1ccc(C(=O)CSc2nc3ccc(C)cc3c(=O)n2-c2ccc(F)cc2)cc1`, the growth is 80.9% in the experiment with DU-145 prostate; 92.7% with K-562 leukemia; 79.6% in the experiment on MALME-3M melanoma; 21.3% in the experiment with MDA-MB-231 breast; 30.5% in the experiment with RXF 393 renal; 45.5% in the experiment with SF-268 CNS. Also, the growth with SF-295 CNS was 28%; in the experiment on SF-539 CNS it was 40.2%; in the experiment on UACC-257 melanoma, 85.9%; with M14 melanoma, 79.7%; in the experiment with HCT-15 colon, 84.6%; in the experiment with U251 CNS it was 28.7%. The growth in the experiment with PC-3 prostate was 74%; with SK-MEL-5 melanoma, 72%; in the experiment on UACC-62 melanoma, 86.1%; in the experiment on LOX IMVI melanoma, 72.9%; with SK-MEL-28 melanoma, 88.1%.
For `COc1cc(-c2ccc(/C=N/NC(=O)c3[nH]c4ccc(Br)cc4c3-c3ccccc3)s2)cc(OC)c1OC`, the growth was 86.4% in the experiment on DU-145 prostate; 89.6% in the experiment with K-562 leukemia; 86.7% in the experiment with MALME-3M melanoma; 82.4% in the experiment on RXF 393 renal; 67.8% in the experiment with SF-268 CNS; 49.6% in the experiment on SF-295 CNS. For the same molecule, the growth in the experiment with SF-539 CNS is 6.55% (active); in the experiment with UACC-257 melanoma, 100%; with M14 melanoma, 82.5%; with HCT-15 colon, 66%; in the experiment on HT29 colon it was 93.6%; in the experiment with SNB-75 CNS, 66.4%. The growth was 63.9% in the experiment with SNB-19 CNS; 63.4% in the experiment with U251 CNS; 76.5% in the experiment on PC-3 prostate; 89.8% in the experiment with SK-MEL-5 melanoma; 84.5% with UACC-62 melanoma.
In the case of `O=C(/C=C/c1cccc(OCc2ccccc2)c1)c1nc2ccccc2[nH]1`, the growth in the experiment with DU-145 prostate is 55.9%; in the experiment with K-562 leukemia, -8.72% (active); with MALME-3M melanoma it was 90.9%; in the experiment on RXF 393 renal, 20.4%; in the experiment with SF-268 CNS it was 62.3%; with SF-295 CNS, 69.9%. Moreover, the growth is -56.5% (active) in the experiment with SF-539 CNS; 70.1% in the experiment with UACC-257 melanoma; 1.55% (active) in the experiment on M14 melanoma; -75.5% (active) in the experiment with HCT-15 colon; -45.7% (active) in the experiment on HT29 colon; 66.8% in the experiment on SNB-75 CNS. Besides, the growth was 53.6% with SNB-19 CNS; -65.8% (active) in the experiment on U251 CNS; 25.9% with PC-3 prostate; 72.1% in the experiment on SK-MEL-5 melanoma; 56% in the experiment with UACC-62 melanoma; 94.9% with SK-MEL-28 melanoma.
With `CCN(CC)C(=O)N/C(N)=N/c1nc2ccccc2s1`, the growth was 48.8% in the experiment with DU-145 prostate; 30.3% with K-562 leukemia; 56.8% in the experiment on MALME-3M melanoma; 58.5% in the experiment with RXF 393 renal; 72.6% in the experiment on SF-268 CNS; 32.5% with SF-295 CNS. The growth in the experiment with SF-539 CNS is 69.7%; in the experiment with UACC-257 melanoma, 40.5%; in the experiment on M14 melanoma it was 71.9%; in the experiment with HCT-15 colon it was 54%; in the experiment on HT29 colon, 62.5%; with SNB-75 CNS it was 63.9%. In addition, the growth with SNB-19 CNS was 56.5%; with U251 CNS it was 66.9%; in the experiment on PC-3 prostate, 54.9%; in the experiment with SK-MEL-5 melanoma it was -24.9% (active); in the experiment on UACC-62 melanoma it was 43.7%; in the experiment on SK-MEL-28 melanoma, 75.4%.
As for `C(=C\c1cc(/C=C/c2ccccc2)c2ccccc2n1)/c1ccccc1`, the growth was 101% in the experiment on DU-145 prostate; 43.2% with K-562 leukemia; 90.5% with MALME-3M melanoma; 111% in the experiment with RXF 393 renal; 102% with SF-268 CNS; 109% in the experiment with SF-295 CNS. Besides, the growth was 74.3% in the experiment on SF-539 CNS; 98.5% in the experiment on UACC-257 melanoma; 51.4% in the experiment with M14 melanoma; 29.2% with HCT-15 colon; 86% with HT29 colon; 115% in the experiment on SNB-75 CNS. In addition, the growth in the experiment on SNB-19 CNS was 97.7%; with U251 CNS it was 62.3%; in the experiment with PC-3 prostate it was 78.2%; in the experiment on SK-MEL-5 melanoma it was 81.7%; in the experiment on UACC-62 melanoma it was 93.4%; in the experiment on SK-MEL-28 melanoma it was 114%.
